This is a sample that favours compounds with a hit; in the whole collection about 6.7% have one here.
Pf Dd2 inh: blocks growth of Plasmodium falciparum Dd2 parasites. hit rate 2.3% among 94,000. P. falciparum Dd2 growth, SYBR Green, 72 h; hits give low values. activity change, % at 10 µM; in the data active means activity change below about -80%; inconclusive means no clear call, values can overlap the other calls
T cruzi growth: T. cruzi proliferation inhibition | inhibition, % at 8.34 µM | hit rate 5.9% among 77,000 | T. cruzi beta-gal in NIH3T3, GalScreen luminescence, 90 h | AID 624255;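 active means mean inhibition above about 93%, with at least 55% of replicates each passing it, limit read from the data, passing the limit was not always enough; inconclusive means only one of those two conditions holds; inactive means neither condition holds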
C diff growth: blocks growth of Clostridium difficile; Clostridium difficile clinical isolate growth, OD600, 24 h; hits give low values; growth activity, negative = inhibition, % at 16 µg/mL (by protocol); hit rate 0.25% among 86,000; AID 1259249;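 active means mean growth activity at or below -80% and every replicate also at or below -80%; inconclusive means mean at or below -80% but some replicate above -80%; inactive means mean growth activity above -80%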;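 further: 0% = DMSO wells and -100% = levofloxacin 16 µg/mL wells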
* marks the source's active call; other numbers are inactive results; ? = inconclusive; . = no result shown.

SMILES | Pf Dd2 inh | T cruzi growth | C diff growth
COc1ccccc1-c1ccc2c(c1)[C@@H]1[C@@H](CCN1S(=O)(=O)c1ccccc1OC)[C@H](CO)N2 | -58 | 26 | 40
CCCNC(=O)N1[C@H](CNC(C)=O)[C@@H](c2ccccc2)[C@@H]1CO | -3 | 44 | -1
O=C(NCc1ccncn1)[C@@H]1[C@@H](CO)[C@@H]2Cn3c(cccc3=O)[C@H]1N2CC1CC1 | . | 54 | 1
C[C@H](CO)N1C[C@H](C)[C@@H](CN(C)Cc2ccncc2)Oc2cc(C#C[C@@H](C)O)ccc2S1(=O)=O | -27 | 75 | 2
C[C@H]1CN([C@@H](C)CO)C(=O)Cc2cc(NC(=O)C3CC3)ccc2O[C@@H]1CN(C)S(=O)(=O)c1ccccc1 | -5 | -4 | 0
CC(=O)N1CC[C@@H]2[C@H](CO)Nc3ccc(-c4ccccc4)cc3[C@@H]21 | 16 | 25 | -19
O=C(C[C@@H]1CC[C@H]2[C@@H](COC[C@@H](O)CN2C(=O)Nc2ccc(Cl)c(Cl)c2)O1)NCc1ccc(Cl)cc1 | -5 | 51 | -91*
CCCC#Cc1ccc2c(c1)O[C@H](CN(C)C(=O)c1ccccc1F)[C@H](C)CN([C@H](C)CO)S2(=O)=O | -81* | 33 | 17
OC[C@@H]1[C@@H](c2ccc(/C=C/c3ccccc3)cc2)[C@@H]2CN(Cc3cncnc3)CCCCN12 | 5 | 55 | -3
O=C(NCC[C@H]1CC[C@H](NC(=O)C2CC2)[C@@H](CO)O1)Nc1ccc(C(F)(F)F)cc1 | -17 | -6 | -99*
C[C@H]1CN([C@@H](C)CO)C(=O)CCCn2cc(nn2)CO[C@@H]1CN(C)Cc1cccc(O)c1 | 0 | 15 | .
C[C@H](O)C#Cc1ccc2c(c1)O[C@@H](CN(C)Cc1ccccn1)[C@@H](C)CN([C@H](C)CO)S2(=O)=O | -7 | 0 | 2
COc1ccccc1NC(=O)N1CCCCN2[C@H](CO)[C@@H](c3ccc(-c4cccc(C)c4)cc3)[C@@H]2C1 | -71 | 95 | 40
O=S(=O)(NCC[C@@H]1CC[C@H](NS(=O)(=O)c2ccccc2Cl)[C@H](CO)O1)c1ccc(Cl)cc1 | 7 | 43 | .
C[C@@H]1CN([C@@H](C)CO)C(=O)c2cc(NC(=O)c3ccncc3)ccc2O[C@@H](C)CCCCO[C@@H]1CN(C)C(=O)NC1CCCCC1 | -10 | 43 | -6
COc1cccc(C(=O)Nc2ccc3c(c2)OC[C@H](C)N(CC2CC2)C[C@@H](C)[C@@H](OC)CN(C)C3=O)c1 | -3 | -20 | -6
C[C@@H]1CN([C@@H](C)CO)C(=O)c2cc(NS(=O)(=O)c3cccs3)ccc2O[C@@H](C)CCCCO[C@H]1CN(C)S(=O)(=O)c1ccc(Cl)cc1 | . | 93 | -1
C[C@@H]1CN([C@@H](C)CO)C(=O)c2cccc(NC(=O)c3ccc(-c4nccs4)cc3)c2O[C@@H]1CN(C)C(=O)Nc1cccc2ccccc12 | -86* | -100 | 5
COc1ccc(CN(C)C[C@@H]2OCCCC[C@H](C)Oc3ccc(NC(=O)Nc4ccc(C(F)(F)F)cc4)cc3C(=O)N([C@H](C)CO)C[C@H]2C)cc1 | -43 | 50 | -96*
COc1ccccc1-c1ccc([C@@H]2[C@@H](C#N)N(C(=O)C3CCCC3)[C@@H]2CO)cc1 | -31 | . | -2
CNC[C@@H]1OCCCC[C@@H](C)Oc2ccc(N)cc2C(=O)N([C@@H](C)CO)C[C@H]1C | 30 | 18 | -3
C[C@H](CO)N1C[C@H](C)[C@@H](CN(C)S(=O)(=O)c2cn(C)cn2)Oc2cc(C#Cc3cccc(F)c3)ccc2S1(=O)=O | -67 | 47 | 0
Cc1noc(C)c1NC(=O)Nc1ccc2c(c1)C(=O)N([C@H](C)CO)C[C@@H](C)[C@H](CN(C)S(=O)(=O)c1ccc(Cl)cc1)OCCCC[C@@H](C)O2 | -75 | 82 | .
COc1ccc(-c2ccc3c(c2)[C@@H]2[C@@H](CCN2C(=O)CN2CCOCC2)[C@@H](CO)N3)cc1 | -12 | 60 | -19
C[C@H]1CN([C@@H](C)CO)C(=O)Cc2cc(NC(=O)CCCCCC(=O)Nc3ccccc3N)ccc2O[C@H]1CN(C)Cc1ccc(-c2ccccc2)cc1 | -82* | 43 | 0
SMILES | Pf Dd2 inh | T cruzi growth | C diff growth
CO[C@@H]1CN(C)C(=O)c2ccc(NC(C)=O)cc2OC[C@H](C)N(C(=O)C2CCOCC2)C[C@@H]1C | -9 | -25 | .
C[C@@H]1CN([C@H](C)CO)C(=O)Cc2cc(NC(=O)CCCCCC(=O)Nc3ccccc3N)ccc2O[C@H]1CN(C)Cc1ccccc1 | -53 | 21 | -12
COc1ccc2c3c([nH]c2c1)[C@H](CO)N(Cc1ccccc1Cl)CC31CCN(C(C)=O)CC1 | -89* | . | 8
COc1cccc(CN2CC3(CN(Cc4ccccn4)C3)c3c([nH]c4cc(OC)ccc34)[C@H]2CO)c1 | -87* | . | 13
O=C(C[C@@H]1C[C@H]2c3cc(NC(=O)Nc4ccccc4)ccc3O[C@H]2[C@H](CO)O1)NCCN1CCCCC1 | -12 | -76 | -3
Cc1ccc(F)cc1S(=O)(=O)N[C@@H]1CCN(C(=O)c2ccc(OC(C)C)cc2)C1 | . | . | 6
C[C@@H]1CN([C@@H](C)CO)S(=O)(=O)c2ccc(C#Cc3ccccc3)cc2O[C@H]1CN(C)C(=O)Cc1ccccn1 | -84* | 72 | -19
CNC(=O)C[C@H]1CC[C@@H]2[C@H](COc3ccc(NC(=O)c4ccccc4Cl)cc3C(=O)N2C)O1 | -3 | 1 | 0
O=C(C[C@H]1CC[C@H]2[C@@H](COC[C@@H](O)CN2C(=O)Nc2ccc(Cl)c(Cl)c2)O1)NCc1ccc(F)cc1 | -8 | -49 | -53
N#C[C@@H]1[C@H](c2ccc(C#CC3CCCC3)cc2)[C@H](CO)N1C(=O)Nc1ccc(F)cc1 | -67 | 88 | -4
CCC(=O)N1C[C@H](C)[C@H](OC)CN(C)C(=O)c2ccc(NC(=O)COC)cc2OC[C@H]1C | 2 | . | -6
Cc1noc(C)c1S(=O)(=O)N(C)C[C@@H]1OCCCC[C@@H](C)Oc2ccc(NS(=O)(=O)c3ccc(F)cc3)cc2C(=O)N([C@H](C)CO)C[C@@H]1C | 1 | 23 | 4
COc1ccc2c3c([nH]c2c1)[C@H](CO)N(Cc1ccccc1Cl)CC31CN(C(C)=O)C1 | -90* | . | -2
C[C@@H]1CN([C@H](C)CO)C(=O)c2ccccc2-c2ccccc2CO[C@H]1CN(C)C(=O)Nc1cccc(Cl)c1Cl | -94* | . | -7
CN1C(=O)c2cc(NC(=O)NCc3ccccc3)ccc2OC[C@H]2O[C@H](CC(=O)O)CC[C@H]21 | 2 | -15 | 4
C[C@H]1CCCCO[C@H](CN(C)C(=O)Nc2ccc(F)cc2)[C@@H](C)CN([C@@H](C)CO)C(=O)c2cc(NC(=O)C3CCCCC3)ccc2O1 | -86* | 75 | -6
C[C@@H]1CN([C@@H](C)CO)C(=O)c2cc(NS(C)(=O)=O)ccc2O[C@@H](C)CCCCO[C@@H]1CN(C)Cc1ccccc1 | -95* | 36 | -4
C[C@@H]1CN([C@@H](C)CO)C(=O)Cc2cc(NS(=O)(=O)c3ccc(Cl)cc3)ccc2O[C@@H]1CN(C)Cc1ccccc1 | -30 | 72 | 2
C[C@@H]1CCCCO[C@H](CN(C)C(=O)Nc2ccc(F)cc2)[C@H](C)CN([C@H](C)CO)C(=O)c2cc(NS(=O)(=O)c3ccc(F)cc3)ccc2O1 | -87* | 42 | 1
COc1cccc(C#Cc2ccc([C@@H]3[C@@H](CO)N(C(=O)C4CCCC4)[C@H]3C#N)cc2)c1 | -83* | . | 4
C[C@H](CO)N1C[C@H](C)[C@H](CN(C)Cc2ccc(C(F)(F)F)cc2)Oc2c(NC(=O)C3CCCCC3)cccc2C1=O | -30 | -72 | 16
Cc1cccc(S(=O)(=O)N2CC[C@@H]3[C@H]2c2cc(Br)ccc2N(C)[C@H]3CO)c1 | 40 | 74 | 74

Screening data deposited in PubChem BioAssay by Broad Institute.
